Results: the supplement of paper PMC7411054
Structures can show the parent of a compound that is named as a salt.

How the values were obtained:
Details in all cases: treatment time: 24 h
A549-ACTB-RAB5A [1] = experiment: lowest phenotypically active concentration; higher = less potent
How it was run: (§1)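 The reporter lines, fifteen in total and built by gene editing in A549, HepG2 and WPMY1 cells, used BFP for segmentation alongside GFP and RFP/FusionRed markers. Each was treated at 0.3, 1, 3 or 9 µM for 24 h in four wells and then imaged live, with live-cell features normalised to solvent control wells. Deviation meant ≥3 of 4 wells beyond the 95th percentile of control Euclidean distances; reproducibility meant a median replicate Pearson correlation above the 95th percentile of non-replicates. Only conditions meeting both were scored as phenotypically active.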

A549-GM130-SQSTM1 [2] = experiment: as above
How it was run: as §1

A549-TUBA1B-RELA [3] = experiment: as above
How it was run: as §1

A549-ACTB-RAB5A [4] = experiment: phenotypically active (imaging signature differs from DMSO and reproducible) at any of 0.3-9 uM (binary (1 = active, 0 = inactive)); higher = active
How it was run: as §1

A549-CANX-COX4 = experiment: as above
How it was run: as §1

A549-GM130-SQSTM1 [5] = experiment: as above
How it was run: as §1

A549-TP53BP1-CLTA = experiment: as above
How it was run: as §1

A549-TUBA1B-RELA [6] = experiment: as above
How it was run: as §1

HepG2-ACTB-RAB5A [7] = experiment: as above
How it was run: as §1

HepG2-CANX-COX4 = experiment: as above
How it was run: as §1

HepG2-GM130-SQSTM1 = experiment: as above
How it was run: as §1

HepG2-TP53BP1-CLTA = experiment: as above
How it was run: as §1

HepG2-TUBA1B-RELA = experiment: as above
How it was run: as §1

WPMY1-ACTB-RAB5A = experiment: as above
How it was run: as §1

WPMY1-CANX-COX4 = experiment: as above
How it was run: as §1

WPMY1-GM130-SQSTM1 [8] = experiment: as above
How it was run: as §1

WPMY1-TP53BP1-CLTA = experiment: as above
How it was run: as §1

WPMY1-TUBA1B-RELA = experiment: as above
How it was run: as §1

HepG2-ACTB-RAB5A [9] = experiment: lowest phenotypically active concentration; higher = less potent
How it was run: as §1

WPMY1-GM130-SQSTM1 [10] = experiment: as above
How it was run: as §1

Row | SMILES | lowest phenotypically active concentration (A549-ACTB-RAB5A [1]) [µM] | lowest phenotypically active concentration (A549-GM130-SQSTM1 [2]) [µM] | lowest phenotypically active concentration (A549-TUBA1B-RELA [3]) [µM] | phenotypically active (A549-ACTB-RAB5A [4]) | phenotypically active (A549-CANX-COX4) | phenotypically active (A549-GM130-SQSTM1 [5]) | phenotypically active (A549-TP53BP1-CLTA) | phenotypically active (A549-TUBA1B-RELA [6]) | phenotypically active (HepG2-ACTB-RAB5A [7]) | phenotypically active (HepG2-CANX-COX4) | phenotypically active (HepG2-GM130-SQSTM1) | phenotypically active (HepG2-TP53BP1-CLTA) | phenotypically active (HepG2-TUBA1B-RELA) | phenotypically active (WPMY1-ACTB-RAB5A) | phenotypically active (WPMY1-CANX-COX4) | phenotypically active (WPMY1-GM130-SQSTM1 [8]) | phenotypically active (WPMY1-TP53BP1-CLTA) | phenotypically active (WPMY1-TUBA1B-RELA) | lowest phenotypically active concentration (HepG2-ACTB-RAB5A [9]) [µM] | lowest phenotypically active concentration (WPMY1-GM130-SQSTM1 [10]) [µM]
1 | CC1(C)O[C@@H]2C[C@H]3[C@@H]4C[C@H](F)C5=CC(=O)C=C[C@]5(C)[C@@]4(F)[C@@H](O)C[C@]3(C)[C@]2(C(=O)CO)O1 [fluocinolone acetonide] | ≤ 0.3 | ≤ 0.3 | ≤ 0.3 | 1 (active) | 1 (active) | 1 (active) | 1 (active) | 1 (active) | 0 (inactive) | 0 (inactive) | 0 (inactive) | 0 (inactive) | 0 (inactive) | 1 (active) | 0 (inactive) | 0 (inactive) | 0 (inactive) | 0 (inactive) |  | 
2 | CC(C)(C)c1cc(C(=O)/C=C/c2ccc(C(=O)O)cc2)cc(C(C)(C)C)c1 | ≤ 0.3 | 1 | 1 | 1 (active) | 1 (active) | 1 (active) | 0 (inactive) | 1 (active) | 1 (active) | 1 (active) | 1 (active) | 1 (active) | 0 (inactive) | 1 (active) | 1 (active) | 1 (active) | 1 (active) | 1 (active) | ≤ 0.3 | ≤ 0.3
3 | CC(C)c1cnn2c(NCc3ccccc3)cc(NCCCCCCN)nc12 [BS 181 dihydrochloride] | 9 |  | 9 | 1 (active) | 1 (active) | 0 (inactive) | 1 (active) | 1 (active) | 0 (inactive) | 0 (inactive) | 0 (inactive) | 0 (inactive) | 0 (inactive) | 0 (inactive) | 1 (active) | 0 (inactive) | 1 (active) | 1 (active) |  | 
4 | Cc1cc(Nc2ccc(NC(=O)c3ccc(Nc4ccnc5ccccc45)cc3)cc2)nc(N)n1 | 1 | 1 | 1 | 1 (active) | 0 (inactive) | 1 (active) | 1 (active) | 1 (active) | 1 (active) | 0 (inactive) | 1 (active) | 1 (active) | 1 (active) | 1 (active) | 0 (inactive) | 1 (active) | 1 (active) | 1 (active) | 9 | 1
5 | COc1c(C=O)c(O)cc2c1C(=O)c1ccccc1C2=O [Damnacanthal] | 9 | 3 |  | 1 (active) | 0 (inactive) | 1 (active) | 1 (active) | 0 (inactive) | 1 (active) | 0 (inactive) | 1 (active) | 1 (active) | 0 (inactive) | 1 (active) | 1 (active) | 1 (active) | 1 (active) | 1 (active) | 9 | 3
6 | N#C/C(=C(/N)Sc1ccc(N)cc1)c1ccccc1C(F)(F)F | 3 | 3 |  | 1 (active) | 0 (inactive) | 1 (active) | 1 (active) | 0 (inactive) | 1 (active) | 1 (active) | 1 (active) | 1 (active) | 1 (active) | 0 (inactive) | 0 (inactive) | 0 (inactive) | 1 (active) | 0 (inactive) | 3 | 
7 | Cc1noc(C)c1-c1ccc2c(c1)nc(CCc1ccc(OCCCN(C)C)cc1)n2CCN1CCOCC1 | 9 | 3 | 3 | 1 (active) | 0 (inactive) | 1 (active) | 1 (active) | 1 (active) | 1 (active) | 1 (active) | 1 (active) | 1 (active) | 1 (active) | 1 (active) | 1 (active) | 1 (active) | 1 (active) | 1 (active) | 9 | 9
8 | NS(=O)(=O)c1nn2cc(-c3ccccc3)nc2s1 | 9 | 9 |  | 1 (active) | 0 (inactive) | 1 (active) | 1 (active) | 0 (inactive) | 1 (active) | 1 (active) | 1 (active) | 0 (inactive) | 1 (active) | 1 (active) | 0 (inactive) | 1 (active) | 1 (active) | 1 (active) | 9 | 9
9 | COc1cc(OC)c2cc(-c3ccncc3)cnc2c1 [DMPQ dihydrochloride] | 9 | 9 |  | 1 (active) | 0 (inactive) | 1 (active) | 1 (active) | 0 (inactive) | 0 (inactive) | 1 (active) | 0 (inactive) | 0 (inactive) | 0 (inactive) | 0 (inactive) | 1 (active) | 0 (inactive) | 1 (active) | 0 (inactive) |  | 
10 | Cc1ccc(NC2=CC(=O)c3sc(C)nc3C2=O)cc1 [Ryuvidine] | 9 | 9 | 3 | 1 (active) | 0 (inactive) | 1 (active) | 1 (active) | 1 (active) | 1 (active) | 0 (inactive) | 1 (active) | 1 (active) | 0 (inactive) | 1 (active) | 1 (active) | 1 (active) | 0 (inactive) | 1 (active) | 3 | 1
11 | O=C(NOCC1CC1)c1ccc(F)c(F)c1Nc1ccc(I)cc1Cl | ≤ 0.3 | 1 | 9 | 1 (active) | 0 (inactive) | 1 (active) | 1 (active) | 1 (active) | 1 (active) | 1 (active) | 1 (active) | 1 (active) | 1 (active) | 0 (inactive) | 0 (inactive) | 0 (inactive) | 0 (inactive) | 0 (inactive) | ≤ 0.3 | 
